# Results taken from publication PMC7862700, “An all-to-all approach to the identification of sequence-specific readers for epigenetic DNA modifications on cytosine”.
# Tests used:
# Assay in all cases: DAPPL (digital affinity profiling via proximity ligation, sequencing); 10 mM Tris-HCl pH 7.5, 50 mM NaCl, 1 mM DTT, 4% glycerol, room temperature, 30 min; GST-TFs on glutathione beads, 16-mer random dsDNA library, 0.1% formaldehyde crosslink after washing; high values mean tight binding
# ETV5 = ETV5 (Homo sapiens, UniProt P41161 1-510); conditions: protein: recombinant; tags: N-terminal GST; dsDNA, one strand shown
# ETV5, sequence (P41161 whole entry, the tested form may be a part): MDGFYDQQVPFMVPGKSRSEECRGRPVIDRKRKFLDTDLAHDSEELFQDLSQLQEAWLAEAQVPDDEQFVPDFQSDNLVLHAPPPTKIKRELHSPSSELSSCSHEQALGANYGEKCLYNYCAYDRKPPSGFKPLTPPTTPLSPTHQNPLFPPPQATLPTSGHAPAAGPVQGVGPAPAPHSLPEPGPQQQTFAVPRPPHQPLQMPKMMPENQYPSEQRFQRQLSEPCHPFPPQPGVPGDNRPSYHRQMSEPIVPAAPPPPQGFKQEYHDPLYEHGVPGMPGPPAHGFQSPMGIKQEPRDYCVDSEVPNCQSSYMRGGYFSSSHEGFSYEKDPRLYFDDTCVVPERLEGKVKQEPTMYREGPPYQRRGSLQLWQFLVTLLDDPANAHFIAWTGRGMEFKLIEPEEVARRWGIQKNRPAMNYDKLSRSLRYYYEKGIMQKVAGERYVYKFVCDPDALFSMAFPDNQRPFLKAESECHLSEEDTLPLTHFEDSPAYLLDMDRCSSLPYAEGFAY
# Method in brief: (§1)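 Human transcription factors were made in yeast as GST fusions, captured on glutathione beads and barcoded with DNA. With a tag-only sample included, the pool was incubated with 200 nmole of a random double-stranded 16-mer DNA library in Tris/NaCl/DTT/glycerol buffer at room temperature for 30 min, then crosslinked with 0.1% formaldehyde after washing, ligated by proximity, amplified and sequenced. For binding signal, each hexamer's read frequency for a factor is divided by its frequency for the tag-only sample.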
# HSF1 = HSF1 (Homo sapiens, UniProt Q00613 1-529); conditions: protein: recombinant; tags: N-terminal GST; chain copies: 3; dsDNA, one strand shown
# HSF1, sequence (Q00613 whole entry): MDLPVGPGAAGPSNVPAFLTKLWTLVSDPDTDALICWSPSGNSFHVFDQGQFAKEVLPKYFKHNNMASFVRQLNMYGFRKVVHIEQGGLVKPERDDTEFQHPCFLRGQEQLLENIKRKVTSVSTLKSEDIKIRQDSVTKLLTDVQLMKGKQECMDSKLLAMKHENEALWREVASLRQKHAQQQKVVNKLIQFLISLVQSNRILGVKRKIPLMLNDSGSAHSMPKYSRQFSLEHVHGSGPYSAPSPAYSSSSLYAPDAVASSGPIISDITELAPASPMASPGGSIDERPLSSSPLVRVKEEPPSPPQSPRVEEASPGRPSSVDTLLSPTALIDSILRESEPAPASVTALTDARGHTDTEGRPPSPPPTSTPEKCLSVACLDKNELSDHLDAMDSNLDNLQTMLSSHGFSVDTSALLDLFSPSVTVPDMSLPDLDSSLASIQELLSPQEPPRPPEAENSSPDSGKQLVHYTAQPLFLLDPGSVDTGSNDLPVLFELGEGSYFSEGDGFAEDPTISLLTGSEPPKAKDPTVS
# Method in brief: as §1
# SPIC = biological target: T1, SPIC (Homo sapiens, UniProt Q8N5J4 1-248); conditions: protein: recombinant; tags: N-terminal GST; dsDNA, one strand shown
# T1 sequence: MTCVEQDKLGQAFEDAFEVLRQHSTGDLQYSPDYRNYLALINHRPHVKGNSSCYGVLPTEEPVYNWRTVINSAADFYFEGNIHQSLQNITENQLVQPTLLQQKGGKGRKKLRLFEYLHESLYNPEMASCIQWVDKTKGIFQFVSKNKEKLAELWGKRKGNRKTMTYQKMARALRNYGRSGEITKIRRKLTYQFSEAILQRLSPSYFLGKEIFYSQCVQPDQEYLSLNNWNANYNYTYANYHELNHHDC
# Method in brief: as §1
# ELF4 = ELF4 (Homo sapiens, UniProt Q99607 1-663); conditions: protein: recombinant; tags: N-terminal GST; dsDNA, one strand shown
# ELF4, sequence (Q99607 whole entry): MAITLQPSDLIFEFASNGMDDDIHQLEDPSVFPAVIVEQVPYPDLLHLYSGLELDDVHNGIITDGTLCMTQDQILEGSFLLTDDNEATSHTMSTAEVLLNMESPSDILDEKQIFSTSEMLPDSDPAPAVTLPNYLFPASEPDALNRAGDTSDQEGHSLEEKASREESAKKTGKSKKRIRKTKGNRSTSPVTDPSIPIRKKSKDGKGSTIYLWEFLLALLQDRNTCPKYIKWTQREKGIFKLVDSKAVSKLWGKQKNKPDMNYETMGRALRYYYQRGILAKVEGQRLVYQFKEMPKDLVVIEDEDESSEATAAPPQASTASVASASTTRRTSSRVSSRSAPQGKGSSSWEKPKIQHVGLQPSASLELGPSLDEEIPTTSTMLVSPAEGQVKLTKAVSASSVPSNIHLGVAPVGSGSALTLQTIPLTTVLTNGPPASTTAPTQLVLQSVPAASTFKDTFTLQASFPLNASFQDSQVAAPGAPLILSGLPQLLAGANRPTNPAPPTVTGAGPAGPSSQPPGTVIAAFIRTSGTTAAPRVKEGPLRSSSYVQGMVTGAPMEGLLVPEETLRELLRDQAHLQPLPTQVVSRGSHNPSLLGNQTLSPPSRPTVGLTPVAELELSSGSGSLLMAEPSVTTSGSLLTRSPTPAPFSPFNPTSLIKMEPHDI
# Method in brief: as §1
# ELK4 = biological target: T2, ELK4 (Homo sapiens, UniProt P28324-2 1-405); conditions: protein: recombinant; tags: N-terminal GST; dsDNA, one strand shown
# T2 sequence: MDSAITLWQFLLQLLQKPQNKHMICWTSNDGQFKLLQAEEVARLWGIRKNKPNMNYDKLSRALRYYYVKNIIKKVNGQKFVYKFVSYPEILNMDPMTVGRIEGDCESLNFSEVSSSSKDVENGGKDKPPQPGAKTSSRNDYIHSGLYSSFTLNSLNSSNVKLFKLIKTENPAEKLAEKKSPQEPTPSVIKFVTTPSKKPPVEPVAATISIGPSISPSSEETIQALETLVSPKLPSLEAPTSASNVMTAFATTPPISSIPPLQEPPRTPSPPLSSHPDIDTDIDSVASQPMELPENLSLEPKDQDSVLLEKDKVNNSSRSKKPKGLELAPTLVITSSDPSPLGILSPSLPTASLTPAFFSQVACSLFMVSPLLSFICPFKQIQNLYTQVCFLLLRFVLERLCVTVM
# Method in brief: as §1
# ETV2 = biological target: T3, ETV2 (Homo sapiens, UniProt O00321 1-342); conditions: protein: recombinant; tags: N-terminal GST; dsDNA, one strand shown
# T3 sequence: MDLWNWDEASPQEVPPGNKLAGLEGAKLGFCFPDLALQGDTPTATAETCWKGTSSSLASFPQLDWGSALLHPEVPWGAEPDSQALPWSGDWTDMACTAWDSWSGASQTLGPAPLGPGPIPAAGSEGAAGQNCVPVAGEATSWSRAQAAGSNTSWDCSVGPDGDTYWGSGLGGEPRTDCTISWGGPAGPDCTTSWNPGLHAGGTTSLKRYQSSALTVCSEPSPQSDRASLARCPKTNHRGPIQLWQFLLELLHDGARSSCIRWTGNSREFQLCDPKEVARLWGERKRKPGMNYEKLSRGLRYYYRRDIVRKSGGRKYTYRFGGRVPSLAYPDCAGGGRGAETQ
# Method in brief: as §1
# ELF3 = biological target: T4, ELF3 (Homo sapiens, UniProt P78545 1-371); conditions: protein: recombinant; tags: N-terminal GST; dsDNA, one strand shown
# T4 sequence: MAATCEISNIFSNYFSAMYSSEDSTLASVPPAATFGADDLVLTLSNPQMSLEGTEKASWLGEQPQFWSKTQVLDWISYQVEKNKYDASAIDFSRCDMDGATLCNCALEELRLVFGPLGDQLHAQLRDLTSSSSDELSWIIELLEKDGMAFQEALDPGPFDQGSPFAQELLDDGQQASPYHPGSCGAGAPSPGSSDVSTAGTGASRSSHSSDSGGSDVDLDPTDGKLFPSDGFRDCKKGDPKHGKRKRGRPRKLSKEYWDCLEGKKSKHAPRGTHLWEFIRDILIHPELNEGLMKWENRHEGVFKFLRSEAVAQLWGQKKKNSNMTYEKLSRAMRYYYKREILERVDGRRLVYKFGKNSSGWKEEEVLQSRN
# Method in brief: as §1
# CRX = CRX (Homo sapiens, UniProt O43186 1-299); conditions: protein: recombinant; tags: N-terminal GST; dsDNA, one strand shown
# CRX, sequence (O43186 whole entry): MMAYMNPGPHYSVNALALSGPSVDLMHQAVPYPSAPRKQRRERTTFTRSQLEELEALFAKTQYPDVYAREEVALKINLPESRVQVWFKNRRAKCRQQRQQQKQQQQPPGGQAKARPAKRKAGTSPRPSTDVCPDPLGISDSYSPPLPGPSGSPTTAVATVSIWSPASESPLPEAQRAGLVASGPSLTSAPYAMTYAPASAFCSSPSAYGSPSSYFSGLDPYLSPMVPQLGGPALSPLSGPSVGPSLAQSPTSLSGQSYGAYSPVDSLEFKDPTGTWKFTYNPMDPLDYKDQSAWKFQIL
# Method in brief: as §1
# ETV1 = ETV1 (Homo sapiens, UniProt P50549 1-477); conditions: protein: recombinant; tags: N-terminal GST; dsDNA, one strand shown
# ETV1, sequence (P50549 whole entry): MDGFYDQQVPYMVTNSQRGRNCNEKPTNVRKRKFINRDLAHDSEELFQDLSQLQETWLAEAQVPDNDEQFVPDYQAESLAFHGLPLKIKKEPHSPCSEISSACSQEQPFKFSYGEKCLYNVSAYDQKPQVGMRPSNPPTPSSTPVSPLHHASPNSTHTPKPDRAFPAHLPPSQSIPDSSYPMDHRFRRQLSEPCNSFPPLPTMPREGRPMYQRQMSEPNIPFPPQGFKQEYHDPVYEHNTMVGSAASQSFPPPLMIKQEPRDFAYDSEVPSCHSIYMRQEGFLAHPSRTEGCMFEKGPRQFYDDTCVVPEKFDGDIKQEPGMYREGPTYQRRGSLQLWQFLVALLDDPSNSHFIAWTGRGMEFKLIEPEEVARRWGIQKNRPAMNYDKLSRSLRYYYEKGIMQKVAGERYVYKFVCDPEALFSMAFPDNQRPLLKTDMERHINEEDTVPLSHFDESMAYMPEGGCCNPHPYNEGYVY
# Method in brief: as §1
sequence,measurement,setting,value
TAGATT,binding signal,ETV5,"1.12 fold enrichment (6-mer frequency, TF over GST control)"
same,binding signal,HSF1,"2.19 fold enrichment (6-mer frequency, TF over GST control)"
same,binding signal,SPIC,"1.28 fold enrichment (6-mer frequency, TF over GST control)"
same,binding signal,ELF4,"1.19 fold enrichment (6-mer frequency, TF over GST control)"
same,binding signal,ELK4,"1.29 fold enrichment (6-mer frequency, TF over GST control)"
same,binding signal,ETV2,"1.13 fold enrichment (6-mer frequency, TF over GST control)"
same,binding signal,ELF3,"1.07 fold enrichment (6-mer frequency, TF over GST control)"
same,binding signal,CRX,"2.29 fold enrichment (6-mer frequency, TF over GST control)"
same,binding signal,ETV1,"1.22 fold enrichment (6-mer frequency, TF over GST control)"
